Screening results (PubChem)
In the library only some 21% were active in any assay of this set; here they are far more common.
Pf growth 96h – P. falciparum growth inhibition at 96 hour, primary screen for plastid delayed-death inhibitors | P. falciparum luciferase reporter growth, 96 h | Potency, µM (doses to about 28.7 µM), most hits filed as inhibitors | 6.9% of 320,000 active
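P. falciparum expressing integrated firefly luciferase grown in erythrocytes (2% hematocrit, 0.05% parasitemia final) with compounds for 96 hours at 37 C, 5% CO2. Growth inhibition read as loss of luminescence after adding luciferase detection reagent.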
Cycloheximide cs – counter-screen for Shiga toxin inhibitors: cycloheximide protein synthesis inhibition. max response, %. cell reporter, cycloheximide protein synthesis inhibition counterscreen. 12% of 300,000 active; in the data active = max response mostly above about 13%, no sharp cut-off; inactive = mostly below about 14%; note: read at 38.3 µM for the half of the compounds with a filed dose
Shiga inhibitor – Shiga toxin inhibition; Vero cells, Shiga toxin protein synthesis inhibition reporter; inhibition, % at 38.7 µM; 9.2% of 290,000 active; AID 2315; in the data active = inhibition mostly above about 28%, no sharp cut-off; inactive = mostly below about 43%
Pf growth 48h – P. falciparum growth inhibition at 48 hours (one generation); P. falciparum luciferase growth in erythrocytes, 48 h; Potency, µM (doses to about 28.7 µM), usual class: inhibitors; 5.9% of 310,000 active; AID 504832
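Luminescence readout; reporter = integrated firefly luciferase in P. falciparum. RBC culture at 2% hematocrit, 0.1% parasitemia final, 37 C/5% CO2; decreased signal taken as growth inhibition.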
A number is an active result; . = inactive; ? = inconclusive; / = not tested or not shown; + = active, no number; [ ] = another dose, or the depositor's remark. Unless noted, calls come from the whole dose curve; as a rule, active = well fitted inhibition curve with a large enough effect; inconclusive = small, poorly fitted or top-dose-only effect, or another doubt; inactive = no such curve, though single readings can be large or run the other way.

SMILES	Pf growth 96h	Cycloheximide cs	Shiga inhibitor	Pf growth 48h
Cc1cc(-c2ccccc2)nc(-c2ccccc2)c1C	.	25.8	.	.
COc1ccccc1NC(=S)N1CCCc2ccccc21	.	.	.	.
O=C(Nc1ccc2ccccc2c1)c1cnccn1	.	29	85	.
O=C(NCc1ccc(Cl)cc1)C(=O)c1cn(CC(=O)N2CCOCC2)c2ccccc12	13µM	.	.	.
Cc1ccc([C@@H]2[C@@H]3C(=O)N(C)C(=O)[C@@H]3[C@@H]3C(=O)Nc4ccccc4C(=O)N23)cc1	.	.	.	.
CC(=O)N1c2ccccc2Nc2ccccc21	.	.	.	.
CCC(=O)Nc1ccc(NC(=O)c2ccccc2)nc1	.	24.9	70.4	.
COc1ccc(CCN2CC(C(=O)NCc3ccc(F)cc3)CC2=O)cc1OC (stereo not drawn)	.	.	.	.
O=C(Cn1c(CO)nc2ccccc21)Nc1ccc2c(c1)OCCCO2	.	/	/	.
O=C(CC1C(=O)NCCN1CC(c1ccccc1)c1ccccc1)NC1CC1 (stereo not drawn)	.	.	.	?
COC(=O)[C@]1(CC(C)C)N[C@H](c2ccc(-c3ccc4c(c3)OCO4)cc2)[C@@H]2C(=O)N(C)C(=O)[C@@H]21	13.1µM	/	/	?
c1ccc(-[n+]2nc(Nc3cccc4ccccc34)sc2-c2c3ccccc3cc3ccccc23)cc1	0.83µM	/	/	1µM
CC(C)N1C(=O)N(c2cccc(Cl)c2)C(C)(O)CC1(C)C (stereo not drawn)	.	.	.	.[0.00184 µM]
N#Cc1ccccc1Sc1ccccc1C(=O)Nc1ccc2ccccc2c1	?	.	.	.
CN(C)CC(O)COc1ccc(-c2ccc(C#N)cc2)cc1 (stereo not drawn)	?	.	.	/
COc1cc(C(=O)Nc2ccc(NC(=O)C3CCCCC3)nc2)cc(OC)c1OC	?	.	.	?
Cc1c(C(=O)Nc2ccc3c(c2)OCCO3)sc2nc(-c3ccccc3)cn12	?	.	.	?
Fc1ccc(-[n+]2nc(Nc3ccccc3)sc2-c2c3ccccc3cc3ccccc23)cc1	?	32	41	?
COc1ccc(-c2nnc(SCCc3ccccc3)n2N)cc1	/	.	24	.
CCCCS/C(N)=N/N=C/c1cc(C)ccc1O	/	44	82	.
CC(=O)Nc1ccc(Nc2cc(C)nc3c(-c4ccc(Cl)cc4)cnn23)cc1	.	52	36	.
CC(Sc1nnc(COc2ccc([N+](=O)[O-])cc2)n1-c1ccccc1)C(=O)O (stereo not drawn)	9.3µM	.	.	.
Cc1ccc(S(=O)(=O)NC(CC(=O)NCC2CCCO2)c2ccccc2)cc1 (stereo not drawn)	.	.	.	.
Cc1ccc(C2=C(O)c3ccccc3C(=O)C2=O)cc1	.	.	.	?
O=C(Nc1ccon1)c1ccccc1Cl	/	.	.	.
SMILES	Pf growth 96h	Cycloheximide cs	Shiga inhibitor	Pf growth 48h
Cc1cc(O)ccc1N/C=C/c1onc(C)c1[N+](=O)[O-]	.	39	64	.
O=C1N(Cc2cccc(Cl)c2)C[C@@H]2C[C@@H](c3ccc4nonc4c3)N3CCC[C@@]123	?	.	.	?
COc1ccc(CCN2C(=O)c3[nH]nc(-c4ccccc4O)c3C2c2cccc(O)c2)cc1OC (stereo not drawn)	13µM	.	.	10µM
O=C(NC(Cc1ccccc1)C(=O)O)/C(=C\c1ccco1)NC(=O)c1ccccc1 (stereo not drawn)	2.6µM	.	.	.
Cc1cc(N2CCCCC2)n2ncc(-c3ccc(Cl)cc3)c2n1	.	29	.	/
CCOC(=O)c1oc2cc(C)cc(C)c2c1C	.	.	.	.
Cc1ccc(-n2c(O)c(/C=C3/C(c4ccccc4)=Nc4ccccc43)c(=O)[nH]c2=O)cc1	7.38µM	28.8	63.1	8.28µM
CC(=O)c1ccc2c(c1)N(CCCN1CCN(CCO)CC1)c1ccccc1S2	13µM	/	/	13µM
CCCCn1c(SCC(=O)Nc2cccc(OC)c2)nc2ccc(N3CCOCC3)cc2c1=O	/	.	.	9.3µM
CCN1C(=O)c2ccccc2Sc2ccc(C(=O)O)cc21	.	.	.	/
COc1cc(/C=N/OCC(=O)Nc2ccc(OC(F)F)cc2)ccc1OCc1ccccc1	.	45	.	.
CCCCOc1ccc(-c2ncc(Cl)cn2)cc1	?	17.4	35.2	.
Fc1cccc(NC(=S)N2CCc3ccccc32)c1	.	.	.	.
CCCC[C@H](NC(C)=O)C(=O)N[C@H]1CC(=O)NCCCC[C@@H](C(N)=O)NC(=O)[C@H](Cc2c[nH]c3ccccc23)NC(=O)[C@H](CCCN=C(N)N)NC(=O)[C@@H](Cc2ccccc2)NC(=O)[C@H](Cc2cnc[nH]2)NC1=O	/	.	/	/
CC(=O)CCc1c[nH]c2c(C(=O)O)cccc12	12µM	.	.	.
O=S(=O)(c1ccc(Cl)cc1)N1CCN(c2nc(-c3cccc(Br)c3)nc3ccccc23)CC1	/	.	.	/
COc1ccc(-c2cc(C(=O)OCC(=O)c3c(N)n(C)c(=O)n(C)c3=O)c3ccccc3n2)cc1	.	.	.	.
CCc1nnc(NS(=O)(=O)c2ccc(N=CC3=C(O)CC(C)(C)CC3=O)cc2)s1	?	.	.	.
CC(=O)c1cnc2cc(-c3ccccc3)nn2c1C	?	43	57	.
O=C(NCc1cccc(C(F)(F)F)c1)C1CCCN(c2cnccn2)C1 (stereo not drawn)	.	.	.	.
CCOC(=O)c1sc(-c2ccccc2)cc1NC(=O)Nc1ccc([N+](=O)[O-])cc1	?	.	.	?
COc1ccc(NC(=O)c2ccc(=O)oc2)cc1	?	.	.	.
Nc1cccc(-c2ccc(CO)o2)c1	.	31	68	.
Cc1nnc(N/N=C/c2ccc(-c3ccccc3F)o2)n1N	.	25	150	.
CC(C)(C)CN1CCNC(=O)C1CC(=O)NCCc1cnn(-c2ccccc2)c1 (stereo not drawn)	.	11.9	.	.
SMILES	Pf growth 96h	Cycloheximide cs	Shiga inhibitor	Pf growth 48h
O=C(CN1C(=O)C2C3c4ccccc4C(c4ccccc43)C2C1=O)Nc1cccc(C(=O)O)c1 (stereo not drawn)	.	.	.	.
Cn1c(N)c(C(=O)COC(=O)c2cc(-c3ccco3)nc3ccccc23)c(=O)n(Cc2ccccc2)c1=O	9.3µM	.	.	?
COc1cc2c(cc1NC(=O)CSc1nc3ccc(C)cc3[nH]1)oc1ccccc12	.	.	.	.
CCCCCCCCCCCCCCCCSCC(COC)COP(=O)([O-])OCC[N+](C)(C)C (stereo not drawn)	/	.	.	/
CC(=O)c1cccc(NC(=S)N2CCc3ccccc32)c1	.	63	157	.
Cc1ccc(S(=O)(=O)N(Cc2ccccc2)c2ccccc2C(=O)Nc2ccccc2C(=O)NCc2ccco2)cc1	?	31	55	10µM
Cc1cccc(NS(=O)(=O)c2c(C)noc2C)c1	.	.	.	.
O=C(CCC(=O)NNc1nc2ccccc2c2nc(-c3ccccc3)nn12)NCCCN1CCOCC1	?	.	.	.
CCC(C)[C@@H](N)C(=O)N/N=C/c1cccc2nccnc12 (stereo partly drawn)	?	.	.	?
CN(C[C@H](Cc1ccccc1)N(C[C@H](c1ccccc1)N(CCc1ccccc1)N=O)N=O)N=O	13µM	.	.	?
CCCC/C=C/[C@H](c1ccccc1)[C@H](CO)Cc1ccc([N+](=O)[O-])cc1	/	.	.	/
